Measurements as given in the supplement of paper PMC13380429.

Each compound was assayed on Vero E6 infected with SARS-CoV-2 (assay: morphology score (similarity to uninfected cells); higher = more like uninfected cells). Settings: 24 h.

Compound | morphology score
COc1cc2ncnc(Nc3ccc(Cl)cc3F)c2cc1OC (10 µM) | -0.174
CN1c2ccccc2C(=O)N2CCc3c([nH]c4ccccc34)C21 (stereo in doubt) [evodiamine] (10 µM) | -0.093
CC(C)Nc1nc2cc(Cl)c(Cl)cc2n1[C@H]1O[C@@H](CO)[C@H](O)[C@@H]1O [maribavir] (10 µM) | -0.0681
O=[N+]([O-])O[C@H]1CO[C@H]2[C@@H]1OC[C@H]2O[N+](=O)[O-] [isosorbide-dinitrate] (10 µM) | 0.0765
CCCNC(C)C(=O)Nc1ccccc1C (configuration not stated) [prilocaine] (10 µM) | -0.208
C=C(c1ccc(C(=O)O)cc1)c1cc2c(cc1C)C(C)(C)CCC2(C)C [bexarotene] (10 µM) | 0.18
Nc1ncnc2c1ncn2[C@@H]1O[C@H](C[C@@H](N)CC[C@H](N)C(=O)O)[C@@H](O)[C@H]1O [sinefungin] (10 µM) | 0.0839
CCn1cc(C(=O)O)c(=O)c2cc(F)c(N3CCNCC3)cc21 [norfloxacin] (10 µM) | 0.204
C[C@@H](O)[C@H]1C(=O)N2C(C(=O)[O-])=C(SC3Cn4cnc[n+]4C3)[C@H](C)[C@H]12 (some centres not stated) [biapenem] (10 µM) | -0.0332
Clc1cc(Cl)c(OCC#CI)cc1Cl [haloprogin] (10 µM) | 0.57
CN1C(=O)CCS(=O)(=O)C1c1ccc(Cl)cc1 (configuration not stated) [chlormezanone] (10 µM) | -0.0968
CCN1CCCC1CNC(=O)c1cc(S(N)(=O)=O)ccc1OC (configuration not stated) [sulpiride] (10 µM) | -0.0261
